A selection: hits, their analogues and other compounds. The true share with any hit is near 9%.
BAZ2B block – inhibitors of human BAZ2B bromodomain. AID 504333. Potency, µM (highest dose often 114 µM), for inactives: at the highest dose activity change, negative = inhibition, most hits filed as inhibitors. Q9UIF8. AlphaScreen BAZ2B-H3K14Ac peptide displacement. 4.4% of 360,000 active; note: % is set by controls: 0 for no effect and ±100 for the full control effect; nearly all actives have a fitted effect of over 60% in size
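Complex of BAZ2B and biotin-H3K14Ac (50 nM apiece) forms over 30 min at RT, then faces library compounds up to 110 uM for another 30 min; AlphaScreen beads added, 20 min dark incubation, luminescence read.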
ALOX12 inh – inhibitors of human 12S-lipoxygenase ALOX12. 1.1% of 580,000 active. Potency, µM (top dose mostly 108 µM), for inactives: at the highest dose activity change, negative = inhibition, usual class: inhibitors. purified 12hLO, xylenol orange hydroperoxide absorbance. AID 1671190; note: % is set by controls: 0 for no effect and ±100 for the full control effect
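Purified human 12hLO (150 nM final) in 25 mM Hepes, 0.01% Triton X-100, pH 7.0 was preincubated 15 min at room temperature with compound. Then 40 uM arachidonic acid was added, 30 min. Hydroperoxide was read by Fe-XO absorbance ratio 573/405 nm.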
G9a block – G9a (human) methyltransferase inhibition | Q96KQ7 | AID 504332 | 8.8% of 350,000 active | Potency, µM (series often up to 102 µM), inactives show top-dose activity, negative = inhibition, most hits filed as inhibitors | G9a H3K9 monomethylation, AlphaScreen, 2 h; note: % is set by controls: 0 for no effect and ±100 for the full control effect; nearly all actives have a fitted effect of over 75% in size
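Methyltransferase reactions run at room temperature for 2 h (20 nM enzyme, 500 nM biotin-H3K9 peptide, 20 uM SAM) after a 15 min compound preincubation; product detected by AlphaScreen beads and anti-H3K9me1 antibody.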
JMJD2A Tudor – blocks the human JMJD2A Tudor domain | 4.4% of 390,000 active | O75164 | Potency, µM (doses to about 114 µM), for the others: at the top dose activity change, negative = inhibition, usual class: inhibitors | AlphaScreen JMJD2A-Tudor / H3K4me3 peptide binding | AID 504339; note: % is set by controls: 0 for no effect and ±100 for the full control effect; nearly all actives have a fitted effect of over 50% in size
Target sequence (O75164 whole entry, looked up, the tested form may be a part): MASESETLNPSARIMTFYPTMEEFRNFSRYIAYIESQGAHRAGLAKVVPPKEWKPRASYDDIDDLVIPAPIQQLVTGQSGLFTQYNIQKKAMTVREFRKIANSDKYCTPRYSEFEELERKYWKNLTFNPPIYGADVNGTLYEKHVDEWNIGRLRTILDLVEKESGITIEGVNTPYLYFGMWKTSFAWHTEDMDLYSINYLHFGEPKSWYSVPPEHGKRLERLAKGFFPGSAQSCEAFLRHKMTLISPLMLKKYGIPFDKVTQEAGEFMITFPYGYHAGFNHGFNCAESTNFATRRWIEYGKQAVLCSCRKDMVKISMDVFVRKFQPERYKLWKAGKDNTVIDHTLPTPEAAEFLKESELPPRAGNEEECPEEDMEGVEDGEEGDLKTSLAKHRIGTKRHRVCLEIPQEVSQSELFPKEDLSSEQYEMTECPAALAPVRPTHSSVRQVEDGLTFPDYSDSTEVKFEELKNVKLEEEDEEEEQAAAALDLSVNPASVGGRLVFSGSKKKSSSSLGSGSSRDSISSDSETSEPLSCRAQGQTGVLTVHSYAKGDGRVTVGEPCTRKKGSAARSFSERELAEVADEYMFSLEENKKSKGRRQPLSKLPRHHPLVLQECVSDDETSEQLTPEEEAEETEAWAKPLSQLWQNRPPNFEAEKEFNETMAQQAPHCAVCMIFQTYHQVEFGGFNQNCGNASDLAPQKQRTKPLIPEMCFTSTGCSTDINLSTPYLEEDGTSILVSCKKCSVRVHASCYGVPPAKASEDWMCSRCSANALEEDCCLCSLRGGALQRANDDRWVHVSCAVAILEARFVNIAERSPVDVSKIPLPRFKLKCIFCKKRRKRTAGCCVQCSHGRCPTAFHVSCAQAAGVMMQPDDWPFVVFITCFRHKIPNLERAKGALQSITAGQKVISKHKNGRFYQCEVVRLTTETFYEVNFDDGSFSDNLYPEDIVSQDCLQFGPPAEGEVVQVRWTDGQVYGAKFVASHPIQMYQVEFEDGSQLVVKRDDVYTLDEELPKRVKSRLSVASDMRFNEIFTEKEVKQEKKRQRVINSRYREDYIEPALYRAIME
HP1b binding inh – HP1-beta chromodomain-methylated histone interaction inhibition | AID 540317 | Potency, µM (top dose mostly 114 µM), for the others: top-dose activity change, negative = inhibition, usual class: inhibitors | AlphaScreen HP1-beta / biotin-H3K9me3 peptide binding | 0.56% of 390,000 active; note: nearly all actives have a fitted effect of over 70% in size
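HP1-beta protein (50 nM final) preincubated 30 min at room temperature with biotinylated H3(1-18)K9me3 peptide (50 nM) in PBS pH 7.4, 0.01% Tween-20, then compound added for 30 min. AlphaScreen streptavidin donor/nickel chelate acceptor beads (10 ug/mL final), 30 min dark, luminescence read.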
PLK1 PBD block – PLK1 (human) polo-box domain binding inhibition; 2.8% of 360,000 active; Potency, µM, for inactives: max response, negative = inhibition, hits mostly inhibitors; P53350; Plk1 PBD binding of FITC phosphopeptide, fluorescence polarization; note: series mostly up to about 57 µM; % is set by controls: 0 for no effect and ±100 for the full control effect; nearly all actives have a fitted effect of over 65% in size
Numbers without * were called inactive; u = inconclusive; x = no result shown; [ ] = another dose, or the depositor's remark. Calls come from the whole dose curve; as a rule, active = well fitted curve in the direction sought with a large enough effect; inconclusive = small, poorly fitted or top-dose-only effect, or another doubt; inactive = no such curve, though single readings can be large; an effect the other way counts as inactive or inconclusive. Potency is the fitted concentration of half-maximal effect.

SMILES | BAZ2B block | ALOX12 inh | G9a block | JMJD2A Tudor | HP1b binding inh | PLK1 PBD block
Cc1ccc(NC(=O)C2CCCN2S(=O)(=O)c2ccc3c(c2)n(C)c(=O)c(=O)n3C)cc1 (centres undefined) | -2.3% | 0.0% | -0.7%[59 µM] | -5.5% | 25.3% | -23.1%
CCOc1ccccc1Oc1c(C)oc2c(CN3CCN(CCO)CC3)c(O)ccc2c1=O | -11.1% | -26.1% | 2.3% | -9.3% | 7.8% | -1.6%
CCOC(=O)c1c(NC(=O)CCC(=O)O)sc2c1CCCCC2 | -4.7% | u | 7.94µM* | u | u | 6.7µM*
Cc1[nH]n(-c2ccccc2)c(=O)c1C=Nc1cccc(F)c1 | -36.9% | 3.1% | 44.7µM* | -25.1% | -20.0% | -1.4%
COc1ccc(CN2C(=O)CO[C@H]3CN(Cc4c[nH]c5ccccc45)C[C@H]32)cc1 | x | 39.8µM* | x | x | x | x
Cc1ccc(C(=O)NCCNc2ncc(C(F)(F)F)cc2Cl)cc1[N+](=O)[O-] | -12.6% | -4.4% | -4.0% | -26.6% | u | -5.9%
Cc1ccccc1NC(=O)c1c(C)nn(-c2ccccc2)c1Cl | -3.5% | 1.5% | u | 3.5% | 19.7% | -5.1%
Cc1ccc(C)c(NC(=S)NNC(=O)c2csc3c2CCCC3)c1 | 3.9% | u | 5.8%[12.7 µM] | -18.2% | -15.9% | u
O=c1[nH]c2ccccc2n1CCCSCCCn1c(=O)[nH]c2ccccc21 | 3.8% | -0.3% | -22.1% | -18.5% | 18.8% | -0.7%
Brc1cccc(CNn2cnnc2)c1 | x | 18.8% | x | -10.8% | -2.7% | -12.3%
OC1(c2ccc(F)cc2)CN(c2ccccc2)C2=[N+]1CCS2 (centres undefined) | u | -4.1% | u | u | 15.4% | -8.5%
O=C(CC1C(=O)NCCN1Cc1ccc(F)cc1Cl)NCc1ccon1 (centres undefined) | -15.8% | 3.9% | 31.6µM* | -9.7% | 42.6% | -12.6%
CCN(CC)c1ccc(NC2CC(=O)N(CCc3ccc(OC)cc3)C2=O)cc1 (centres undefined) | 35.5µM* | u | u | 39.8µM* | u | 0.6%
Cc1ccc(NC(=O)CCn2c(=S)oc3ccccc32)cc1 | -15.0% | 1.3% | -25.2% | -2.8% | 54.7% | 2.5%
O=C(C1CCN(Cc2ccc(F)cc2)CC1)N1CCN(C/C=C/c2ccccc2)CC1 | 50.1µM* | -13.2% | 50.1µM* | 20µM* | u | -9.0%
COc1ccc(C2/C=C\CC(NS(=O)(=O)c3ccc(C)cc3)CC(=O)N2Cc2ccccc2F)cc1 (centres undefined) | x | x | x | -27.3% | 14.7% | -15.0%
O=C1C(Cl)=C(NCc2ccco2)C(=O)c2ccccc21 | x | u | x | u | 50.1µM* | -11.0%
O=C(CSc1nnc(-c2ccccc2O)n1-c1ccccc1)Nc1cccc(C(=O)O)c1 | u | -20.3% | 50.1µM* | -2.8% | 18.4% | -1.4%
C#CCOCCOCCOCCNc1nc(N2CCN(C(=O)[C@H](Cc3ccc(O)cc3)n3cc([C@@H](N)CC(C)C)nn3)CC2)nc(N2CCN(C(=O)[C@H](Cc3ccc(O)cc3)n3cc([C@@H](N)CC(C)C)nn3)CC2)n1 | 50.1µM* | x | -102.3%[59 µM] | x | x | x
Cc1cccc(-n2ccnc2SCC(=O)Nc2cc(C)on2)c1 | -10.8% | 104.9% | 18.3%[12.7 µM] | -35.6%[11.4 µM] | -15.8% | 26.7µM*
Cc1ccc2[nH]c(=O)c(CN(Cc3ccccc3)Cc3nnnn3C3CCCC3)cc2c1 | u | u | -42.5%[12.7 µM] | u | 9.1% | -9.1%
Clc1ccc(N2O[C@H]3C=C[C@@H]2C3)nc1 | x | x | x | x | x | 29.9µM*
O=c1cc(-c2ccccc2)oc2ccc3ccccc3c12 | x | -0.1% | x | x | x | -13.0%
C#CCOc1ccc(/C=C2/C(=O)N(c3cccc(C(=O)O)c3)N=C2C)cc1OC | -36.9% | 0.0% | x | u | -10.8% | 1.89µM*
COc1ccccc1OCC(=O)OCC(=O)NCCN1C(=O)CSC1=O | 4.1% | -11.9% | -26.7% | -3.2% | 22.4% | -4.0%
COc1ccc(C(=O)NN)cc1 | -1.9% | 7.0% | x | -1.4% | 34.1% | -3.2%
O=S(=O)(c1ccccc1)c1nc(-c2ccco2)oc1NCCN1CCOCC1 | -30.9% | -27.3% | u | 0.7% | 36.4% | -9.4%
CCOc1ccc(/C=C2\CCc3ccccc3C2=O)cc1 | -2.6% | 6.6% | -4.8% | -6.8% | 2.8% | -7.7%
CCCCOc1ccc(C(=O)NC(=S)NCCCO)cc1Br | x | 7.94µM* | x | x | x | x
